Most compounds without a hit are left out; they make up all but 2.2% or so of the library.
Abeta yeast res: compounds reversing amyloid beta toxicity in yeast; yeast expressing A-beta42, growth rescue, OD600, 48 h; response scale: 0% DMSO, 100% iron-clioquinol control; Potency, µM (series often up to 46.1 µM), actives largely listed as activators; 0.063% of 410,000 active; AID 1347071; also: nearly all actives have a fitted effect of over 55% in size
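Growth rescue measured by 600 nm absorbance after 48 h yeast culture at 30 C with compound. Values normalized between DMSO and an equimolar ferric chloride plus clioquinol control.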
aSyn rescue: rescues yeast growth from alpha-synuclein toxicity; AID 652106; Yeast expressing alpha-synuclein, growth rescue, BacTiter-Glo, 24 h; Potency, µM (series often up to 46.1 µM), for the others: at the highest dose growth rescue (activation), most hits filed as activators; 0.14% of 370,000 active; also: % of control where 0% means no effect; nearly all actives have a fitted effect of over 65% in size
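Rescue of yeast growth: cells expressing toxic alpha-synuclein, induced in galactose at OD600 0.02, incubated with compound 24 h at 30 C. ATP luminescence quantified growth; inhibitors of toxicity appear as activators.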
FUS suppressor: FUS proteinopathy suppression in yeast. S. cerevisiae FUS-expressing, growth rescue, OD600, 24 h. Potency, µM (doses to about 76.6 µM), most hits filed as activators. 0.24% of 390,000 active. AID 1347120;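 also: plate controls were DMSO vehicle for no effect and reference control for full effect; nearly all actives have a fitted effect of over 55% in size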
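Read-out: OD at 600 nm after 24hr at 30C, reporting rescue of FUS-induced yeast toxicity. Cells at OD 0.005 in galactose (2%) minimal medium; compounds tested in a dilution series; CP55940 titration from 92uM final as control.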
Mito fusion act: inhibitors of mitochondrial division or activators of mitochondrial fusion; S. cerevisiae fusion-defective mutant growth rescue, CellTiterGlo 48 h; Potency, µM (highest dose often 46.1 µM), for the others: at the top dose growth rescue (activation), hits mostly activators; 0.23% of 320,000 active; AID 485298; also: % of control where 0% means no effect; nearly all actives have a fitted effect of over 45% in size
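Growth-rescue viability read-out: after 48 h at the non-permissive 37C in glycerol/ethanol YPEG, yeast mitochondrial fusion mutants are measured by CellTiterGlo luminescence; compounds (23 nl pinned per well) restoring growth score as division inhibitors or fusion activators.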
TDP-43 yeast inh: rescues yeast growth from TDP-43 toxicity | TDP-43 expressing yeast growth rescue, BacTiter-Glo, 24 h | AID 652104 | 1.8% of 410,000 active | Potency, µM (titrated, usually from 46.1 µM), inactives show at the top dose growth rescue (activation), hits mostly activators; also: % of control where 0% means no effect; nearly all actives have a fitted effect of over 50% in size
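Readout is BacTiter-Glo luminescence of cell growth, so inhibitors register as activators. TDP-43-expressing yeast at OD600=0.02 in galactose medium, after raffinose pregrowth to mid-log, were incubated with compound for 24 hr at 30 deg C.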
Numbers without * were called inactive; i = inactive; ? = inconclusive; / = not tested or not shown; [ ] = remark or other dose. Calls follow the shape of the dose curve; as a rule, active = well fitted curve in the direction sought with a large enough effect; inconclusive = small, poorly fitted or top-dose-only effect, or another doubt; inactive = no such curve, though single readings can be large; an effect the other way counts as inactive or inconclusive. Potency is read from the fitted curve at half-maximal effect.

SMILES	Abeta yeast res	aSyn rescue	FUS suppressor	Mito fusion act	TDP-43 yeast inh
COc1cc2c(cc1OC)-c1cc(=Nc3c(C)cc(C)cc3C)n(C)c(=O)n1CC2	/	-6.8%	/	18.4µM*	/
COc1ccc(C=CC(=O)c2ccc(OC)c(OC)c2O)cc1OC	i	?	i	/	12.6µM*
Cc1ccc(S(=O)(=O)N(C)C)cc1NC(=S)N(CCC#N)Cc1cccnc1	i	-1.4%	i	7.08µM*	-14.0%
CCCCn1c(=O)c2oc3ccccc3c2n(CC(=O)Nc2cc(C)ccc2C)c1=O	i	/	i	/	9.8%
Cc1ccc(C(=O)Nc2cc(-c3nc4ncccc4o3)ccc2C)c(C)c1	i	/	i	/	17.6%
O=CNc1cc(-c2cccc(F)c2)cn2c(-c3ccc(F)cc3)cnc12	i	-6.9%	i	/	17.8µM*
Cc1nn(-c2ccccc2)c2c1N(CCCC(=O)NCc1ccc(Cl)cc1)C(=O)CS2	i	/	?	/	20µM*
COc1ccc(Cn2nc3n(c2=O)-c2ccccc2OC3)cc1	i	/	i	/	14.1µM*
COc1cccc(NC(=O)c2nc(SC)ncc2Cl)c1	i	-14.6%	i	3.9%	1.6%
CCc1sc(C(=O)Nc2ccc(NC(C)=O)cc2)cc1C	i	0.4%	i	3.8%	0.0%
COc1ccccc1C(=O)Nc1nnc(-c2ccc(F)cc2)o1	i	-2.2%	i	-3.8%	1.1%
Cc1cc(C)c(S(=O)(=O)NCC(c2cccs2)S(=O)(=O)c2ccccc2)c(C)c1 (stereo unspecified)	i	/	i	/	2.82µM*
O=c1oc2ccccc2c2oc3cc(O)c(O)cc3c12	i	2.3%	8.91µM*	4.4%	-15.7%
CNC(=O)NC(=O)CSc1cccc(C(F)(F)F)c1	i	-3.1%	i	-2.2%	11.1%
Cc1ccc(-c2cc3nc(-c4ccccc4)cc(N4CCC5(CC4)OCCO5)n3n2)cc1	i	-12.4%	i	?	?
CC1=C(C#N)C(=O)NC(=O)/C1=C\c1ccc(-c2ccc(C)cc2[N+](=O)[O-])o1	i	4.8%	i	0.7%	31.6µM*
Cc1ccc(NC(=O)N2CC3CCCN3c3ccccc32)cc1C (stereo unspecified)	i	/	i	/	20µM*
OC[C@@H]1CN(Cc2ccc(F)cc2)C[C@H](n2cnc3c(N4CCN(c5ccccc5)CC4)ncnc32)O1	i	?	?	/	25.8%
COc1cccc(-c2csc(N3CCN(C(=O)Nc4ccc(F)cc4)CC3)n2)c1	i	-3.8%	12.6µM*	?	17.8µM*
COc1ccc(-c2nn(C)c3sc(C(=O)N4CCOCC4)cc23)cc1OC	i	1.2%	i	10.5%	12.5%
COc1cc(/C=N/N2CCOCC2)ccc1OCc1ccc(Cl)cc1	i	-1.0%	i	17.9%	11.2µM*
CC1C(=O)N2CCCc3cc(S(=O)(=O)Nc4ccc(Br)cc4F)cc1c32 (stereo unspecified)	i	/	i	/	2.8%
Cn1nnnc1Sc1ncnc2scc(-c3ccc(F)cc3)c12	i	?	?	0.794µM*	?
COc1ccccc1NC(=S)NCCSc1ccc(Cl)cc1	i	-8.2%	/	21.1%	0.0%
COc1cc2c(cc1/C=C/C(=O)O)OC(C)C2 (stereo unspecified)	i	0.9%	i	-6.5%	?
SMILES	Abeta yeast res	aSyn rescue	FUS suppressor	Mito fusion act	TDP-43 yeast inh
Cc1cccc(N(C)c2nc3ccccc3c3nnc(C)n23)c1	i	/	i	/	22.4µM*
CC(=O)Nc1ccccc1	i	-2.5%	i	/	20.3%
COc1cc(/C=C/C(=O)N2CCC=CC2=O)cc(OC)c1OC	i	12.6%	i	-10.8%	22.4µM*
COc1ccccc1CNC(=O)c1cc2ccc3ccc(C)[nH]c3c2n1	i	0.6%	i	/	?
CC(C)c1ccc(/C=C(\c2nc3ccccc3[nH]2)S(=O)(=O)c2ccccc2)cc1	i	9.4%	i	?	25.0%
CO/N=C(\c1nonc1N)N1CCN(c2ccc([N+](=O)[O-])cc2Cl)CC1	i	20.5%	i	0.5%	28.3%
O=C(Nc1nc(-c2ccco2)cs1)c1ccccc1	i	-51.0%	i	9.5%	12.6µM*

Screens deposited in PubChem by National Center for Advancing Translational Sciences (NCATS).
